PubChem BioAssay
For some of these results: Entries with a potency or affinity are not part of this list. Active and inactive are the calls of the source. Unless noted, how the calls were made is not given here.

Experiments:
[1] = antimalarial activity against Dd2 strain (AID 2302;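 active means growth inhibition above 50% at the single 2 µM test dose, taken to imply half-maximal potency below 2 µM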;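 further: 0% = DMSO untreated growth and 100% = chloroquine plus artemisinin killed control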); details: P. falciparum Dd2 in RBCs, LDH growth readout, 72 h; at 2 µM; active compounds read high
[2] = HepG2 cytotoxicity, primary screen, cytotoxicity control for P. falciparum antimalarial project, cell-based, ATP luminescence (AID 2303;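 active means inhibition above 50%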;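 further: 0% = DMSO wells and 100% = digitonin-killed cells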); details: HepG2 viability, 24-48 h, at 10 µM, active compounds read high
[3] = molecular target: L-lactate dehydrogenase (Plasmodium falciparum (isolate CDC / Honduras)) (UniProt Q27743); test: PfLDH activity inhibition – cell lysate, 3D7 strain, counter-screen for P. falciparum growth inhibition project (AID 2304);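 further: 0% = vehicle and 100% = reference inhibitor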; details: P. falciparum 3D7 crude extract, LDH APAD/NBT absorbance; at 2 µM; active compounds read high
[4] = inhibition of 3D7 malaria parasite growth – strain 3D7 (AID 2306);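 further: 0% = DMSO wells and 100% = chloroquine plus artemisinin control wells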; details: P. falciparum 3D7 erythrocytic growth, LDH absorbance, 72 h; at 2 µM; active compounds read high
[5] = molecular target: Calcium-dependent protein kinase 1 (Plasmodium falciparum (isolate 3D7)) (UniProt P62344); test: PfCDPK1 kinase inhibitors, biochemical, TCAMS library (AID 1159585; cut-off not given, nearly all actives have IC50 up to about 0.98 µM;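 further: inhibitors leave more ATP so luminescence rises with inhibition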); details: recombinant PfCDPK1, Kinase-Glo ATP depletion luminescence
[6] = molecular target: Plasmodium falciparum protein kinase 6 (PK6, PF3D7_1337100) (UniProt Q8IDW1); test: PfPK6 kinase inhibitors, biochemical, TCAMS library (AID 1159586); details: recombinant PfPK6, Kinase-Glo ATP depletion luminescence
[7] = molecular target: Protein kinase 7 (PK7), Plasmodium falciparum 3D7 (PF3D7_0213400) (UniProt Q7YTF7); test: inhibition of Plasmodium PK7 catalytic activity – biochemical, TCAMS antimalarial set, Kinase-Glo luminescence (AID 1159587); details: recombinant PfPK7, Kinase-Glo ATP depletion luminescence
[8] = molecular target: Calcium-dependent protein kinase 4 (Plasmodium falciparum (isolate 3D7)) (UniProt Q8IBS5); test: PfCDPK4 kinase inhibitors, biochemical, TCAMS library (AID 1159588; cut-off not given, nearly all actives have IC50 up to about 0.91 µM); details: recombinant PfCDPK4, Kinase-Glo ATP depletion luminescence
Chain of Calcium-dependent protein kinase 4 (Plasmodium falciparum (isolate 3D7)) (Q8IBS5 whole entry, looked up): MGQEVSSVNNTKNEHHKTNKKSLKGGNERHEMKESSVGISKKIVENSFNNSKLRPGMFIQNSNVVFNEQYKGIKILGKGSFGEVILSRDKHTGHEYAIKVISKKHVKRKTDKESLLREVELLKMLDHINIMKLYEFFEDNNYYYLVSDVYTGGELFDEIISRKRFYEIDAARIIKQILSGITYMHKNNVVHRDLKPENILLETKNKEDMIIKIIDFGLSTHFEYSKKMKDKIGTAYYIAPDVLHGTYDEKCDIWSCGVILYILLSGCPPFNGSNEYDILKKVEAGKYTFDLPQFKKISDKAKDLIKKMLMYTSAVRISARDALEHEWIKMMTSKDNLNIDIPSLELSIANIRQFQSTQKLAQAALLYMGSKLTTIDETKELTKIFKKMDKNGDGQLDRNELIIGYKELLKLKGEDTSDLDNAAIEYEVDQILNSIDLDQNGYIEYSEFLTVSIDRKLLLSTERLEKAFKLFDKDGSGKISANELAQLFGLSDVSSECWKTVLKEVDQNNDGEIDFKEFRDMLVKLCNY

Chain of Calcium-dependent protein kinase 1 (Plasmodium falciparum (isolate 3D7)) (P62344 whole entry, looked up): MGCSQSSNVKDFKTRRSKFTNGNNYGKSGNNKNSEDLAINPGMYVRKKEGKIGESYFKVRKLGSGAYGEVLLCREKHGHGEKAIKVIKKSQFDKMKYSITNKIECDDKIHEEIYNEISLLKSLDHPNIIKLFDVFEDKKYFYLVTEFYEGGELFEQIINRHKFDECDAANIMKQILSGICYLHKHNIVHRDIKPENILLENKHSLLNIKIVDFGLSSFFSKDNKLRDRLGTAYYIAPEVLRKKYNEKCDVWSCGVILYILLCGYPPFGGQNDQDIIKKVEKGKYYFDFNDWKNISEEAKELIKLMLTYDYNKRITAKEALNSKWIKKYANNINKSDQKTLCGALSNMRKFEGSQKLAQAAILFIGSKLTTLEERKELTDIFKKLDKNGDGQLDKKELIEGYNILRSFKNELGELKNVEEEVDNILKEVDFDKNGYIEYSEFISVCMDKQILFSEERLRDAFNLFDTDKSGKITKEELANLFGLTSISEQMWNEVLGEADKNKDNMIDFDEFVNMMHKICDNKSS
Chain of Plasmodium falciparum protein kinase 6 (PK6, PF3D7_1337100) (Q8IDW1 1-305): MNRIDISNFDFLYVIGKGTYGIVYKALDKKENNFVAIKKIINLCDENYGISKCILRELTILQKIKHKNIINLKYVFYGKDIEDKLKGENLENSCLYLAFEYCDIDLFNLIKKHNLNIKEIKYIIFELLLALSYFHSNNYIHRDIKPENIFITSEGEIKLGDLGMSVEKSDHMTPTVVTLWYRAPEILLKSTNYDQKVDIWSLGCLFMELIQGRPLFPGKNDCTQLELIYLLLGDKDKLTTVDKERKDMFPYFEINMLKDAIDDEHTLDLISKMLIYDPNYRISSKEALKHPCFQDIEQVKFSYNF
Chain of Protein kinase 7 (PK7), Plasmodium falciparum 3D7 (PF3D7_0213400) (Q7YTF7 1-343): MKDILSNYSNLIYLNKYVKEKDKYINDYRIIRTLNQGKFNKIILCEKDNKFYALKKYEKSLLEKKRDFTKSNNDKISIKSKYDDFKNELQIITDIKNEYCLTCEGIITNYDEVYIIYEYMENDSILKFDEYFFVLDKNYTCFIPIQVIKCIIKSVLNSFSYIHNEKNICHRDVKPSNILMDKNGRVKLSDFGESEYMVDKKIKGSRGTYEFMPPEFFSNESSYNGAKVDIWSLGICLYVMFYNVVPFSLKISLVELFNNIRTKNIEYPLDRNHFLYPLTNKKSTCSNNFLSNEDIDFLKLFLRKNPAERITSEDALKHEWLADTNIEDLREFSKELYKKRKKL
Chain of L-lactate dehydrogenase (Plasmodium falciparum (isolate CDC / Honduras)) (Q27743 whole entry, looked up): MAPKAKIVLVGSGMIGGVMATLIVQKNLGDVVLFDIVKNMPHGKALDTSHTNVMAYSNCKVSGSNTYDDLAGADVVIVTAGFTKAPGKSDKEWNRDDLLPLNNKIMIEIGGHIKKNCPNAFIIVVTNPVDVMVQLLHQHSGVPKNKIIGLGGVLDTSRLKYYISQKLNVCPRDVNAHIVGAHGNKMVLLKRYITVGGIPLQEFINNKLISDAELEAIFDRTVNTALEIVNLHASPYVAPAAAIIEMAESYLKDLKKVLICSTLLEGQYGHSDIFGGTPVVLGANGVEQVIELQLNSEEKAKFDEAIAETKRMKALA

O=C(/C=C/c1ccc(Cl)c(Cl)c1)N1CCC(CCN2CCc3[nH]c4ccccc4c3C2)CC1
active: growth inhibition [4] 96%
inactive: growth inhibition [1] -1% | inhibition [2] 22% | inhibition [3] -3% | outcome [5] | outcome [6] | outcome [7] | outcome [8]

c1cncc(CCNCc2cccc(-c3csc(-c4nc5ccccc5[nH]4)c3)c2)c1
inactive: inhibition [2] 26% | inhibition [3] -1% | outcome [5] | outcome [6] | outcome [7] | outcome [8]
active: growth inhibition [1] 98% | growth inhibition [4] 100%

Cc1cnc2cc3c(cc2c1N1CCN(C)CC1)NCC3
inactive: inhibition [2] 12% | inhibition [3] 3% | outcome [5] | outcome [6] | outcome [7] | outcome [8]
active: growth inhibition [1] 69% | growth inhibition [4] 102%

CC(=O)Nc1cccc(CN(Cc2ccc(-c3ccc(CNCc4cccnc4)cn3)cc2)C(=O)Cc2cccnc2)c1
inactive: inhibition [2] -3% | inhibition [3] -10% | outcome [5] | outcome [6] | outcome [7] | outcome [8]
active: growth inhibition [1] 65% | growth inhibition [4] 97%

OC1CCCN(Cc2cccc(-c3ccc(-c4nc5ccc(C(F)(F)F)cc5[nH]4)cc3)c2)C1 (centres undefined)
inactive: inhibition [2] 27% | inhibition [3] 4% | outcome [5] | outcome [6] | outcome [7] | outcome [8]
active: growth inhibition [1] 91% | growth inhibition [4] 100%

CCOc1cc(C(=O)Nc2cccnc2)ccc1-c1nc2cc(Cl)c(Cl)cc2[nH]1
active: growth inhibition [1] 70% | growth inhibition [4] 100%
inactive: inhibition [2] 9% | inhibition [3] 0% | outcome [5] | outcome [6] | outcome [7] | outcome [8]

CCCC(N)C(=O)NC1CCN(c2c(F)c(N)c3c(=O)c(C(=O)O)cn4c3c2Oc2ccccc2-4)C1 (centres undefined)
inactive: inhibition [3] -5% | outcome [5] | outcome [6] | outcome [7] | outcome [8]
active: growth inhibition [1] 98% | inhibition [2] 66% | growth inhibition [4] 98%

Cc1ccc(CN2CCC(C(=O)Nc3ccc(-c4cc5ccccc5[nH]4)cc3)CC2)o1
active: growth inhibition [4] 92%
inactive: growth inhibition [1] 40% | inhibition [2] 19% | inhibition [3] 3% | outcome [5] | outcome [6] | outcome [7] | outcome [8]

COc1ccc(C2CCC(NCCCCNC(=O)c3ccc(NC(=O)c4ccc(Cl)cc4)cc3)CC2)cc1 (centres undefined)
inactive: growth inhibition [1] 7% | inhibition [2] 23% | inhibition [3] -6% | outcome [5] | outcome [6] | outcome [7] | outcome [8]
active: growth inhibition [4] 99%

Clc1ccc2c(NN=Cc3ccccc3)ccnc2c1
inactive: inhibition [2] -6% | inhibition [3] -3% | outcome [5] | outcome [6] | outcome [7] | outcome [8]
active: growth inhibition [1] 94% | growth inhibition [4] 100%

O=C(/C=C/c1ccc(Cl)c(Cl)c1)N1CCC(CN2CCC(Cc3c[nH]c4ccccc34)CC2)CC1
active: growth inhibition [4] 98%
inactive: growth inhibition [1] 13% | inhibition [2] 24% | inhibition [3] 1% | outcome [5] | outcome [6] | outcome [7] | outcome [8]

O=C(NCC1CC1)C1CCN(C(c2ccccc2)c2ccc(Cl)c(Cl)c2)CC1 (centres undefined)
inactive: inhibition [2] 7% | inhibition [3] -1% | outcome [5] | outcome [6] | outcome [7] | outcome [8]
active: growth inhibition [1] 96% | growth inhibition [4] 97%

CCN(CC)CCCN(C(=O)c1cc2c(C)nn(-c3ccccc3)c2s1)c1nc(-c2ccc(OC)cc2)cs1
inactive: growth inhibition [1] 32% | inhibition [2] 12% | inhibition [3] -7% | outcome [5] | outcome [6] | outcome [7] | outcome [8]
active: growth inhibition [4] 89%

O=C(/C=C/c1ccc(Cl)c(Cl)c1)NCCCCCN1CCCN(C(=O)Nc2ccc(OC(F)F)cc2)CC1
inactive: growth inhibition [1] -4% | inhibition [2] 39% | inhibition [3] 3% | outcome [5] | outcome [6] | outcome [7] | outcome [8]
active: growth inhibition [4] 99%

CN1CCCN(Cc2ccc(-c3ccc(NS(=O)(=O)c4cccc5cccnc45)cc3)cc2)CC1
active: growth inhibition [1] 85% | growth inhibition [4] 99%
inactive: inhibition [2] 35% | inhibition [3] 5% | outcome [5] | outcome [6] | outcome [7] | outcome [8]

CC(=O)N1N=C(c2ccc(Cl)cc2)Sc2c1nc(-c1ccccc1)n2C(C)=O
inactive: inhibition [2] -3% | inhibition [3] 3% | outcome [5] | outcome [6] | outcome [7] | outcome [8]
active: growth inhibition [1] 81% | growth inhibition [4] 105%

Cc1c(Cl)cccc1S(=O)(=O)Nc1cccc(CCN2CCC(N3CCCCC3)CC2)c1
active: growth inhibition [1] 82% | growth inhibition [4] 101%
inactive: inhibition [2] 38% | inhibition [3] -1% | outcome [5] | outcome [6] | outcome [7] | outcome [8]

CCn1c(Sc2ccc(C#N)c([N+](=O)[O-])c2)nnc1-c1ccc(Cl)cc1
inactive: inhibition [2] 0% | inhibition [3] 6% | outcome [5] | outcome [6] | outcome [7] | outcome [8]
active: growth inhibition [1] 93% | growth inhibition [4] 97%

CC(=O)Nc1ccc(C(=O)Nc2cccc(-c3cccc(-c4nc5ccc(F)cc5[nH]4)c3)c2)cn1
inactive: inhibition [2] -5% | inhibition [3] 1% | outcome [5] | outcome [6] | outcome [7] | outcome [8]
active: growth inhibition [1] 98% | growth inhibition [4] 99%

N#Cc1ccc(-c2nc3c(N4CCCC4)cccc3n2CCNCc2ccccc2)cc1
inactive: inhibition [2] 2% | inhibition [3] -3% | outcome [5] | outcome [6] | outcome [7] | outcome [8]
active: growth inhibition [1] 99% | growth inhibition [4] 100%

CCCCN1CCN(CCCCNc2c3ccccc3nc3ccccc23)CC1
inactive: growth inhibition [1] 5% | inhibition [2] 27% | inhibition [3] 4% | outcome [5] | outcome [6] | outcome [7] | outcome [8]
active: growth inhibition [4] 100%

COc1ccc(C=CC(=O)Nc2ccc(N3CCCC3)cc2)cc1
inactive: growth inhibition [1] 9% | inhibition [2] -1% | inhibition [3] -1% | outcome [5] | outcome [6] | outcome [7] | outcome [8]
active: growth inhibition [4] 81%

Cc1nc2ccc3ccc(CNc4ccc5c(c4)CN([C@H](CCC(=O)O)C(=O)O)C5=O)cc3c2c(=O)[nH]1
active: growth inhibition [1] 90% | growth inhibition [4] 87%
inactive: inhibition [2] 38% | inhibition [3] 2% | outcome [5] | outcome [6] | outcome [7] | outcome [8]

Cc1nc2nc(N)nc(N)c2c(C)c1Cc1ccccc1Br
inactive: growth inhibition [1] 2% | inhibition [3] 1% | outcome [5] | outcome [6] | outcome [7] | outcome [8]
active: inhibition [2] 65% | growth inhibition [4] 92%

COCCN1CCC(NCC(C)(C)c2nc(-c3ccc(Cl)c(O)c3)c(-c3ccncc3)[nH]2)CC1
active: growth inhibition [4] 102%
inactive: growth inhibition [1] 47% | inhibition [2] -8% | inhibition [3] -2% | outcome [5] | outcome [6] | outcome [7] | outcome [8]

Cc1ccc(-c2ccc3c(c2)C=C(C(=O)NC2CCN(CCNC(=O)c4cccc(C(F)(F)F)c4)CC2)CCC3)cc1
inactive: inhibition [2] 25% | inhibition [3] -3% | outcome [5] | outcome [6] | outcome [7] | outcome [8]
active: growth inhibition [1] 56% | growth inhibition [4] 100%

CCn1cc(C=C2Oc3c(ccc(O)c3CN3CCCCC3)C2=O)c2ccccc21
active: growth inhibition [1] 99% | growth inhibition [4] 101%
inactive: inhibition [2] -9% | inhibition [3] -3% | outcome [5] | outcome [6] | outcome [7] | outcome [8]

CC(C)Cn1cc(C2CCN(CCN3CCC(CNC(=O)c4ccc(NC(=O)c5ccc(Cl)cc5)cc4)CC3)CC2)c2ccccc21
active: growth inhibition [1] 99% | growth inhibition [4] 101%
inactive: inhibition [2] 28% | inhibition [3] -2% | outcome [5] | outcome [6] | outcome [7] | outcome [8]

Cc1cc(N(C)C2CCN(CC3CCCCC3)C2)nc(Nc2ccc(Cl)cc2)n1 (centres undefined)
active: growth inhibition [4] 98%
inactive: growth inhibition [1] 35% | inhibition [2] -3% | inhibition [3] -5% | outcome [5] | outcome [6] | outcome [7] | outcome [8]

Cc1[nH]c2ccc(-c3ccc(N(C)C)cc3)cc2c(=O)c1Cl
inactive: inhibition [2] -1% | inhibition [3] 5% | outcome [5] | outcome [6] | outcome [7] | outcome [8]
active: growth inhibition [1] 96% | growth inhibition [4] 97%

CCc1nc(N)nc(N)c1-c1cccc(Cl)c1
active: inhibition [2] 60% | growth inhibition [4] 94%
inactive: growth inhibition [1] 1% | inhibition [3] 2% | outcome [5] | outcome [6] | outcome [7] | outcome [8]

CCCCCc1cc(OC(=O)CCCN(CC)CC)c2c(c1)OC(C)(C)C=C2C1=CCN(Cc2ccc3ccccc3c2)CC1
inactive: inhibition [3] -2% | outcome [5] | outcome [6] | outcome [7] | outcome [8]
active: growth inhibition [1] 92% | inhibition [2] 94% | growth inhibition [4] 100%

O=S(=O)(c1c(Cl)cc(Cl)cc1Cl)N1CCCCC(c2ccc(C(F)(F)F)cc2)=N1
inactive: inhibition [2] 6% | inhibition [3] -5% | outcome [5] | outcome [6] | outcome [7] | outcome [8]
active: growth inhibition [1] 99% | growth inhibition [4] 98%

NC(=O)COc1c(C2CCN(CCN3CCC(CNC(=O)c4ccc(-c5ccc(C(F)(F)F)cc5)cc4)CC3)CC2)ccc2c1CCCC2
active: growth inhibition [1] 68% | growth inhibition [4] 87%
inactive: inhibition [2] 32% | inhibition [3] -1% | outcome [5] | outcome [6] | outcome [7] | outcome [8]

Cn1cnc2c(Nc3ccncc3)nc(-c3ccc(OC(F)(F)F)cc3)nc21
inactive: inhibition [2] 28% | inhibition [3] -1% | outcome [5] | outcome [6] | outcome [7] | outcome [8]
active: growth inhibition [1] 65% | growth inhibition [4] 102%

CCOc1ccc2c(c1)C(C)(c1ccc3c(c1)C(C)CC(C)(C)N3)CC(C)(C)N2 (centres undefined)
active: growth inhibition [4] 94%
inactive: growth inhibition [1] 3% | inhibition [2] 5% | inhibition [3] -5% | outcome [5] | outcome [6] | outcome [7] | outcome [8]

Nc1ncc(-c2ccc3nccc(-c4ccncc4)c3c2)cc1S(=O)(=O)N1CCOCC1
inactive: inhibition [2] 39% | inhibition [3] -1% | outcome [5] | outcome [6] | outcome [7] | outcome [8]
active: growth inhibition [1] 99% | growth inhibition [4] 100%

COc1ccc2nccc(N3CCC(SCCNS(=O)(=O)c4ccc5c(c4)NC(=O)CS5)C3)c2n1 (centres undefined)
active: growth inhibition [4] 99%
inactive: growth inhibition [1] 17% | inhibition [2] 20% | inhibition [3] -5% | outcome [5] | outcome [6] | outcome [7] | outcome [8]
